# Measured values published in the antibiotic and cytotoxicity screens of Wong et al. (2023).
# Hit rate of the full screen: of about 39,000 compounds, about 3,300 (8.5%) were called active. The sample holds actives, similar compounds and a random draw of the others, so the mix is not that of the screen.
# Test system: HepG2
# Test: cytotoxicity call (relative viability < 0.9)
# Settings: 10 µM
row,SMILES,cytotoxicity call
1,OCC1OC(OCCc2ccc(O)cc2)C(O)C(O)C1O (configuration not stated),inactive
2,COc1cccc(-c2ccc3c(c2)O[C@@H](CN(C)C(=O)C2CCC2)[C@@H](C)CN([C@H](C)CO)S3(=O)=O)c1,inactive
3,COCC(=O)N(C)C[C@@H]1Oc2cc(-c3ccc(C#N)cc3)ccc2S(=O)(=O)N([C@H](C)CO)C[C@H]1C,inactive
4,CO[C@H](C(=O)[C@@H](O)[C@@H](C)O)[C@H]1Cc2cc3cc(O[C@H]4C[C@@H](O[C@H]5C[C@@H](O)[C@@H](O)[C@@H](C)O5)[C@@H](O)[C@@H](C)O4)c(C)c(O)c3c(O)c2C(=O)[C@@H]1O[C@H]1C[C@@H](O[C@H]2C[C@@H](O[C@H]3C[C@@](C)(O)[C@@H](O)[C@@H](C)O3)[C@@H](O)[C@@H](C)O2)[C@@H](O)[C@@H](C)O1,active
5,Cc1noc(C)c1NC(=O)Nc1ccc2c(c1)C(=O)N([C@@H](C)CO)C[C@@H](C)[C@@H](CN(C)Cc1ccc3c(c1)OCO3)OCCCC[C@H](C)O2,inactive
6,CNC(=O)C[C@H]1Nc2ccccc2NC1=O,inactive
7,COCC#Cc1cnc2c(c1)C(=O)N([C@H](C)CO)C[C@@H](C)[C@H](CN(C)C(=O)c1cnccn1)O2,inactive
8,C[C@@H]1CN([C@@H](C)CO)C(=O)Cc2cc(NC(=O)C3CC3)ccc2O[C@H]1CN(C)C(=O)Nc1ccc2c(c1)OCO2,inactive
9,COc1cccc(S(=O)(=O)N(C)C[C@@H]2Oc3ncc(C#CCC(C)C)cc3C(=O)N([C@@H](C)CO)C[C@@H]2C)c1,inactive
10,OCc1c[nH]c2ccccc12,active
11,C[C@@H]1CCCCO[C@H](CN(C)CC2CCCCC2)[C@@H](C)CN([C@H](C)CO)C(=O)c2cc(NS(=O)(=O)c3ccc(Cl)cc3)ccc2O1,inactive
12,NC(Cn1ccc(=O)c(O)c1)C(=O)O (configuration not stated),active
13,Cc1noc(C)c1S(=O)(=O)Nc1cccc2c1O[C@H](CN(C)S(=O)(=O)c1ccc(F)cc1)[C@@H](C)CN([C@H](C)CO)C2=O,inactive
14,Cc1ccc(S(=O)(=O)Nc2ccc3c(c2)C(=O)N([C@@H](C)CO)C[C@@H](C)[C@H](CN(C)Cc2ccc(C(F)(F)F)cc2)O3)cc1,inactive
15,CC(N)(Cc1cccc(O)c1)C(=O)O (configuration not stated),inactive
16,COc1ccc(S(=O)(=O)N(C)C[C@@H]2OCCCC[C@H](C)Oc3ccc(NC(=O)c4ccccc4)cc3C(=O)N([C@H](C)CO)C[C@@H]2C)cc1,inactive
17,CC(C)CC#Cc1ccc2c(c1)O[C@H](CN(C)C(=O)C1CCOCC1)[C@@H](C)CN([C@H](C)CO)S2(=O)=O,inactive
18,C[C@@H]1CN([C@H](C)CO)C(=O)CCCn2cc(nn2)CO[C@@H]1CN(C)S(=O)(=O)c1ccccc1C#N,inactive
19,C[C@@H]1CCCCO[C@@H](CN(C)C(=O)C2CCCCC2)[C@H](C)CN([C@@H](C)CO)C(=O)c2cc(NC(=O)NC3CCCCC3)ccc2O1,inactive
20,Cc1c2oc3c(C)ccc(C(=O)N[C@@H]4C(=O)N[C@@H](C(C)C)C(=O)N5CCC[C@H]5C(=O)N(C)CC(=O)N(C)[C@@H](C(C)C)C(=O)O[C@@H]4C)c3nc-2c(C(=O)N[C@@H]2C(=O)N[C@@H](C(C)C)C(=O)N3CCC[C@H]3C(=O)N(C)CC(=O)N(C)[C@@H](C(C)C)C(=O)O[C@@H]2C)c(N)c1=O,active
21,COc1ccc(C#Cc2ccc3c(c2)O[C@H](CN(C)S(=O)(=O)c2ccccc2F)[C@H](C)CN([C@@H](C)CO)S3(=O)=O)cc1,inactive

row,SMILES,cytotoxicity call
1,Cc1ccc(S(=O)(=O)Nc2ccc3c(c2)CC(=O)N([C@@H](C)CO)C[C@H](C)[C@@H](CN(C)Cc2ccc(Oc4ccccc4)cc2)O3)cc1,active
2,C[C@@H]1CN([C@@H](C)CO)C(=O)c2cc(NS(=O)(=O)c3ccc(F)cc3)ccc2O[C@@H](C)CCCCO[C@@H]1CN(C)Cc1ccc(C(F)(F)F)cc1,inactive
3,C[C@H](CO)N1C[C@H](C)[C@@H](CN(C)C(=O)Nc2cccc3ccccc23)OCCCC[C@H](C)Oc2ccc(NS(=O)(=O)c3ccc(F)cc3)cc2C1=O,inactive
4,O=C(C[C@@H]1CC[C@@H]2[C@H](COC[C@H](O)CN2S(=O)(=O)c2ccc(Cl)cc2)O1)NCCN1CCCCC1,inactive
5,Cc1ccc(S(=O)(=O)N(C)C[C@H]2Oc3ccc(NS(C)(=O)=O)cc3CC(=O)N([C@H](C)CO)C[C@H]2C)cc1,inactive
6,C[C@H](CO)N1C[C@H](C)[C@H](CN(C)Cc2ccc(Cl)c(Cl)c2)Oc2ccc(NC(=O)Nc3cccc4ccccc34)cc2C1=O,active
7,COCC(=O)Nc1ccc2c(c1)OC[C@@H](C)N(Cc1ccccc1F)C[C@@H](C)[C@H](OC)CN(C)C2=O,inactive
8,C[C@@H]1CN([C@@H](C)CO)S(=O)(=O)c2ccc(-c3cccc(C#N)c3)cc2O[C@H]1CN(C)C(=O)c1ccncc1,inactive
9,C[C@H](CO)N1C[C@H](C)[C@H](CN(C)Cc2ccc(Cl)c(Cl)c2)Oc2ccc(NC(=O)NC3CCCCC3)cc2CC1=O,inactive
10,C[C@H](CO)N1C[C@H](C)[C@H](CN(C)Cc2ccc(Oc3ccccc3)cc2)Oc2ccc(NS(=O)(=O)c3ccccc3)cc2C1=O,inactive
11,Cc1noc(C)c1NC(=O)Nc1ccc2c(c1)CC(=O)N([C@H](C)CO)C[C@@H](C)[C@@H](CN(C)Cc1ccc(Oc3ccccc3)cc1)O2,inactive
12,C[C@@H]1CCCCO[C@@H](CN(C)S(=O)(=O)c2ccccc2)[C@@H](C)CN([C@@H](C)CO)C(=O)c2cc(NC(=O)Nc3ccc(F)cc3)ccc2O1,inactive
13,C[C@@H]1CCCCO[C@H](CN(C)C(=O)Nc2ccc(F)cc2)[C@H](C)CN([C@H](C)CO)C(=O)c2cc(NC(=O)Nc3ccc(F)cc3)ccc2O1,inactive
14,C[C@H]1CN([C@@H](C)CO)C(=O)c2cccc(NS(=O)(=O)c3cn(C)cn3)c2O[C@@H]1CN(C)C(=O)Nc1ccc2c(c1)OCO2,inactive
15,C[C@H](CO)N1C[C@H](C)[C@@H](CN(C)Cc2ccc(Cl)c(Cl)c2)Oc2ccc(NS(=O)(=O)c3ccc(F)cc3)cc2CC1=O,inactive
16,C[C@H]1CC/C=C\[C@H]2O[C@@]34C=CCN(CCN5CCOCC5)C(=O)[C@H]3N(CCCO)C(=O)[C@@H]4[C@@H]2C(=O)O1,inactive
17,C[C@@H]1CCCCO[C@@H](CN(C)Cc2ccc(C(F)(F)F)cc2)[C@@H](C)CN([C@@H](C)CO)C(=O)c2cc(NS(=O)(=O)c3cccs3)ccc2O1,active
18,C[C@H]1CN([C@@H](C)CO)C(=O)Cc2cc(N(C)C)ccc2O[C@H]1CN(C)S(=O)(=O)c1ccc(Cl)cc1,active
19,C[C@@H]1CN([C@H](C)CO)S(=O)(=O)c2ccc(C#C[C@@H](C)O)cc2O[C@H]1CN(C)C(=O)c1ccccc1,inactive
20,C[C@@H]1CCCCO[C@H](CN(C)Cc2ccncc2)[C@H](C)CN([C@@H](C)CO)C(=O)c2cc(NC(=O)Nc3ccc(C(F)(F)F)cc3)ccc2O1,active
21,O=C(C[C@H]1C[C@H]2c3cc(NC(=O)Nc4ccc(C(F)(F)F)cc4)ccc3O[C@H]2[C@H](CO)O1)NCc1cc(F)ccc1F,inactive

row,SMILES,cytotoxicity call
1,CCCCCCCCCCCCCCCCCC(=O)NCCCCOn1c(CCCC)nc2c(N)nc3ccccc3c21,inactive
2,C[C@H](CO)N1C[C@H](C)[C@H](CN(C)C(=O)c2cccc(F)c2)Oc2cc(C#CC3CC3)ccc2S1(=O)=O,inactive
3,C[C@@H]1CN([C@H](C)CO)C(=O)c2cccc(NC(=O)Nc3ccc(F)cc3)c2O[C@H]1CN(C)Cc1ccc(Cl)c(Cl)c1,inactive
4,C[C@H](CO)N1C[C@H](C)[C@H](CN(C)CC2CCCCC2)Oc2ccc(NC(=O)Cc3cn(C)c4ccccc34)cc2CC1=O,inactive
5,CC(C)NC(=O)Nc1ccc2c(c1)C(=O)N([C@@H](C)CO)C[C@H](C)[C@H](CN(C)C(=O)Nc1ccc3c(c1)OCO3)O2,inactive
6,COc1ccc2c3c(n(c2c1)C)[C@H](CO)N(C[C@]13CCN(CC1)C(=O)c1ccccc1F)C(=O)Nc1ccccc1F,inactive
7,COc1ccc(NC(=O)Nc2ccc3c(c2)C(=O)N([C@H](C)CO)C[C@@H](C)[C@@H](CN(C)Cc2ccncc2)OCCCC[C@@H](C)O3)cc1,inactive
8,Cc1noc(C)c1NC(=O)N(C)C[C@@H]1Oc2ccc(NC(=O)CCN3CCOCC3)cc2C(=O)N([C@@H](C)CO)C[C@H]1C,inactive
9,C[C@@H]1CCCCO[C@@H](CN(C)Cc2ccc(Cl)c(Cl)c2)[C@@H](C)CN([C@@H](C)CO)C(=O)c2cc(NC(=O)C3CCCCC3)ccc2O1,inactive
10,C[C@@H]1CCCCO[C@H](CN(C)Cc2ccc(Cl)c(Cl)c2)[C@@H](C)CN([C@@H](C)CO)C(=O)c2cc(NC(=O)C3CCCCC3)ccc2O1,active
11,Nc1nnc(N[C@H]2CCCCNC2=O)[nH]1,inactive
12,C[C@@H]1CN([C@@H](C)CO)C(=O)c2cc(NC(=O)Nc3ccc(C(F)(F)F)cc3)ccc2O[C@H]1CN(C)Cc1ccc(C(F)(F)F)cc1,active
13,COc1ccc2c3c(n(c2c1)C)[C@H](CO)N(C[C@]13CN(Cc2ccncc2)C1)C(=O)CN1CCOCC1,inactive
14,Cc1ccc(S(=O)(=O)N(C)C[C@H]2OCCCC[C@@H](C)Oc3ccc(NS(=O)(=O)c4ccc(F)cc4)cc3C(=O)N([C@H](C)CO)C[C@H]2C)cc1,inactive
15,CN1CCN(C(=O)C[C@@H]2CC[C@@H]3[C@H](COC[C@@H](O)CN3C(=O)Nc3cc(Cl)cc(Cl)c3)O2)CC1,inactive
16,O=C(C[C@@H]1CC[C@H](NC(=O)c2ccc(F)cc2)[C@@H](CO)O1)NCc1ccncn1,inactive
17,C[C@@H]1CN([C@H](C)CO)C(=O)c2c(c3ccccc3n2C)-c2ccccc2CO[C@@H]1CN(C)C(=O)Nc1ccc(-c2ccccc2)cc1,inactive
18,C[C@@H]1CCCCO[C@H](CN(C)Cc2ccccc2)[C@@H](C)CN([C@H](C)CO)C(=O)c2cc(NC(=O)Nc3ccc(C(F)(F)F)cc3)ccc2O1,active
19,OCc1cncnc1,inactive
20,C[C@@H]1CCCCO[C@H](CN(C)S(=O)(=O)c2cn(C)cn2)[C@@H](C)CN([C@@H](C)CO)C(=O)c2cc(NC(=O)c3ccncc3)ccc2O1,inactive
21,CCOC(=O)c1snc2c(=O)nc[nH]c12,inactive
